Rows were chosen to be rich in hits. Some 11% of all compounds tested hit in one or more screens of this group.
Pf growth 96h: P. falciparum growth inhibition at 96 hour, primary screen for plastid delayed-death inhibitors. P. falciparum luciferase reporter growth, 96 h. Potency, µM (series often up to 28.7 µM), usual class: inhibitors. 320,000 tested, 6.9% active. AID 504834
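Plates of compound plus infected erythrocytes (2% hematocrit, 0.05% parasitemia final) incubate 96 hours, 37 C, 5% CO2. Detection reagent added; reduced luminescence from the parasites' luciferase reporter flags inhibition.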
HCV inhibitor: inhibitors of hepatitis C virus infection; AID 651820; Huh7.5.1 HCVcc-Cre infection, luciferase reporter, 44 h; 340,000 tested, 3.4% active; Potency, µM (top dose mostly 41.8 µM), usual class: inhibitors
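Luciferase read-out (15 sec integration) after a 15 min room-temperature substrate step quantifies HCVcc-Cre infection. Cells, 1,000 per well, had compound added 4 h post-plating, then virus at ~0.5 moi, and were cultured 44 h.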
Pf growth 48h: inhibits P. falciparum growth in the first generation, 48 h. P. falciparum luciferase growth in erythrocytes, 48 h. Potency, µM (highest dose often 28.7 µM), actives largely listed as inhibitors. 310,000 tested, 5.9% active. AID 504832
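Read-out is firefly luciferase luminescence from an integrated reporter in P. falciparum, so falling signal marks reduced parasite growth. Infected erythrocytes were at 2% hematocrit and 0.1% parasitemia (final) in Albumax-supplemented RPMI 1640.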
AMA1-RON2 inh: AMA1-RON2 (P. falciparum) interaction inhibition | AlphaScreen AMA1-biotinylated RON2 peptide binding | Potency, µM (highest dose often 58.2 µM), usual class: inhibitors | 360,000 tested, 0.2% active | AID 720542; also: nearly all actives have a fitted effect of over 45% in size
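AMA1 (3D7) with his tag at 25 nM final met compounds first, then biotinylated RON2 peptide at 25 nM; detection used donor plus acceptor beads, 10 µg/mL apiece, read by AlphaScreen after 30 min at room temperature.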
Large screens that a line does not name were inactive. Calls follow the shape of the dose curve; as a rule, active = well fitted curve in the direction sought with a large enough effect; inconclusive = small, poorly fitted or top-dose-only effect, or another doubt; inactive = no such curve, though single readings can be large; an effect the other way counts as inactive or inconclusive.

CCOc1cc(-c2cc(-c3ccccc3)nc(N)c2C#N)ccc1O	Pf growth 96h inconclusive (no result: Pf growth 48h)
Cn1c(S(=O)(=O)c2ccc([N+](=O)[O-])cc2)nc(Br)c1Br	Pf growth 96h 9.3µM, Pf growth 48h inconclusive
O=S(=O)(c1cccc(Br)c1)N1CCN(C(=S)NCC2CCCO2)CC1 (stereo not given)	Pf growth 96h inconclusive, Pf growth 48h inconclusive
CCn1c(=O)cc(SCC(=O)N2CCN(c3ccccn3)CC2)c2ccccc21	Pf growth 96h inconclusive, HCV inhibitor inconclusive
O=C(N/N=C/c1cc(Br)ccc1O)C(=O)Nc1ccccc1OC(F)(F)C(F)F	Pf growth 96h 2.9µM, HCV inhibitor inconclusive, Pf growth 48h inconclusive
Cc1ccc(/C=N/N2CCN(C3c4ccccc4-c4ccccc43)CC2)o1	HCV inhibitor inconclusive, Pf growth 48h inconclusive, AMA1-RON2 inh inconclusive
COc1ccc(OC)c(-c2nnc(SCC(=O)N3CCCC3)o2)c1	none
COC(=O)C(NC(=O)c1ccco1)(Nc1ccc(Br)cn1)C(F)(F)F (stereo not given)	Pf growth 48h inconclusive
CC1CC(C)CN(CCCNC(=O)COc2cc(=O)n(C)c3ccccc23)C1 (stereo not given)	Pf growth 48h 10µM
Cc1c(CCOC(=O)C23CC4CC(CC(C4)C2)C3)sc[n+]1Cc1ccccc1	Pf growth 48h 3.29µM
CCn1c(=O)ccc2cc([N+](=O)[O-])ccc21	none
CCN(CC)CCNC(=O)CCn1c(=S)[nH]c2cc3c(cc2c1=O)OCO3	none
COc1ccc2c(c1)CC/C(=C\Nc1ccc3c(c1)OCO3)C2=O	HCV inhibitor 7.08µM (no result: Pf growth 96h)
Cc1sc(NC(=O)CSc2nnc(N)s2)c(C#N)c1C	none
CCc1cccc(OCC(=O)Nc2cc(Cl)ccc2-n2cncn2)c1	Pf growth 96h inconclusive, Pf growth 48h 13.1µM
CCC1=C(OC(=O)N(CC)CC)N2C(=O)OC(=NCC(=O)OC)[C@]2(Cc2ccccc2)[C@H]2C1=CC[C@H]1C(=O)N(c3ccccc3)C(=O)[C@H]12	Pf growth 96h 9.3µM, Pf growth 48h 6.6µM
Cc1cccc(-c2nc3c(c(=O)c4ccccc4n3C)c(=O)n2-c2ccccc2)c1	Pf growth 96h 1.65µM, Pf growth 48h 1.65µM
COc1ccc(-n2nc3c(c2NC(=O)CCCl)CSC3)cc1	Pf growth 96h inconclusive
COc1ccc(Cc2nc3ccc(C(=O)N(C)CCn4ccnc4)cc3o2)cc1OC	Pf growth 96h inconclusive
CCSc1nnc(NC(=O)c2cc(OC)c(OC)c(OC)c2)s1	none
O=C(OCc1ccccc1Cl)c1cc([N+](=O)[O-])ccc1N1CCOCC1	HCV inhibitor inconclusive (no result: Pf growth 96h, Pf growth 48h)
O=C1CCCN1c1ccc(S(=O)(=O)NCCOc2ccccc2)cc1	Pf growth 96h inconclusive
Cc1cc2nc3c(=O)[nH]c(=O)nc-3n(CC(O)C(O)C(O)CO)c2cc1C (stereo not given)	Pf growth 96h 7.57µM, Pf growth 48h 13.5µM (no result: HCV inhibitor, AMA1-RON2 inh)
O=C(Nc1ccon1)c1ccc(S(=O)(=O)N2CCOCC2)cc1	none
COc1ccc(CN2C(=O)C(CC(=O)NC3CCCC3)CC(C(=O)N(C)C)=C2C)cc1 (stereo not given)	none (no result: Pf growth 96h, HCV inhibitor, Pf growth 48h)
O=C1C2ON(c3ccc(Cl)cc3)C(c3ccco3)C2C(=O)N1c1ccccc1 (stereo not given)	none
Clc1cccc(Cl)c1-c1noc(CN2CCOCC2)n1	Pf growth 96h inconclusive, Pf growth 48h 10µM
COc1cc(CNCc2ccc(OC)c(OC)c2OC)cc(OC)c1	HCV inhibitor 10µM
C=CC[C@@H](CC(=O)N[C@H](CO)Cc1ccccc1)C(=O)N[C@@H](COC(=O)[C@@H](CC=C)CC(=O)OC(C)(C)C)Cc1ccccc1	none (no result: Pf growth 96h, Pf growth 48h)
COCCCNC(=S)Nc1ccc2nc(N3CCOCC3)cc(C)c2c1	none
COc1ccccc1CNC(=O)CSc1nn2c(=O)c(C(C)(C)C)nnc2s1	Pf growth 96h inconclusive, Pf growth 48h 2.9µM
Cc1ccc(C(=O)NCC(=O)OCc2nnc(-c3ccc([N+](=O)[O-])cc3)o2)s1	Pf growth 96h inconclusive
CC(C)CNC(=O)c1ccccc1NC(=O)c1ccc(CSc2ccccc2)cc1	Pf growth 96h 10.4µM, HCV inhibitor inconclusive, Pf growth 48h 13.1µM
CCn1c2ccccc2c2cc(NC(=O)CSc3nnc(-c4cccc(OC)c4)n3N)ccc21	Pf growth 96h inconclusive, HCV inhibitor 8.9µM, Pf growth 48h inconclusive
Cc1cc(C(=O)N/N=C/c2ccc([N+](=O)[O-])cc2)c2ccccc2n1	none
COc1ccc(S(=O)(=O)NC2CC3CCC2C3)cc1 (stereo not given)	Pf growth 96h 8.3µM
O=C(Nc1ccc(Cl)cc1)C1C2C=CC3(O2)C1C(=O)N(CCCN1CCCCC1)C3C(=O)NC1CCCCC1 (stereo not given)	Pf growth 48h inconclusive
O=C1CSc2ccc(C(=O)N3CCCCC3)cc2N1	none (no result: Pf growth 96h, HCV inhibitor, Pf growth 48h)
CC(=O)N/N=C(\C)CC(=O)NC(C)(C)C	Pf growth 96h 3.7µM
COc1ccc(NC(=S)N2CCN(C(c3ccccc3)c3ccccc3)CC2)c(OC)c1	HCV inhibitor inconclusive, Pf growth 48h 5.22µM
Cn1cnnc1SCc1ccc(C(=O)N=Nc2c(O)n(Cc3ccc(Cl)cc3)c3ccccc23)cc1	Pf growth 96h 3.7µM, HCV inhibitor 10µM, Pf growth 48h 2.3µM
CNCc1cc(Br)c(OCC(=O)Nc2ccccc2OC)c(OC)c1	HCV inhibitor inconclusive, Pf growth 48h inconclusive
COC(=O)C1CCN(Cc2cn(Cc3ccccc3)nc2-c2cc3ccccc3o2)CC1	HCV inhibitor inconclusive, Pf growth 48h 8.28µM
CC(=O)N1CCC(C(=O)N2c3ccccc3N=C(c3ccc(C(F)(F)F)cc3)C2C(=O)NC2CCCC2)CC1 (stereo not given)	none (no result: Pf growth 96h, HCV inhibitor, Pf growth 48h)
CCN1CCN(Cc2ccc(NC(=O)Nc3ccc(SC)cc3)cc2)CC1	HCV inhibitor inconclusive, Pf growth 48h 1.65µM (no result: Pf growth 96h)
O=C(C1=C[C@@H](c2coc3ccccc3c2=O)C[C@@H](OCc2ccc(CO)cc2)O1)N1CCN(Cc2ccc3c(c2)OCO3)CC1	Pf growth 96h inconclusive, HCV inhibitor inconclusive, Pf growth 48h inconclusive
CCOC(=O)CSc1cc(=O)n(CC)c2ccccc12	Pf growth 96h 10µM
Cc1ccc(S(=O)(=O)c2nc(-c3ccccc3Cl)oc2N(C)C)cc1	Pf growth 96h inconclusive, HCV inhibitor 20µM
COc1ccccc1Nc1nnc(Cc2ccccc2)c(=O)[nH]1	Pf growth 96h 12µM
CCCCNc1c(-c2ccc(Sc3ccc(OC)cc3)cc2)nc2cc(C)ccn12	HCV inhibitor 10µM (no result: Pf growth 96h, Pf growth 48h)
CCCCC(=O)NC(=S)Nc1ccc(S(=O)(=O)N2CCCC2)cc1	none
C=CCNC(=S)NCc1cccnc1	none
Cc1ccc(N2C(N)=C(C#N)C(c3ccsc3)C3=C2CC(C)(C)CC3=O)cc1 (stereo not given)	HCV inhibitor 12.6µM, Pf growth 48h inconclusive
O=C(Nc1ccccc1N1CCOCC1)C1Cc2ccccc2CN1C(=O)c1ccco1 (stereo not given)	Pf growth 48h 10.4µM (no result: Pf growth 96h)
CN1CCN(c2ccc(S(=O)(=O)N3CCCCC3)cc2NC(=O)c2ccc3ccccc3c2)CC1	Pf growth 96h 9.3µM, HCV inhibitor inconclusive, Pf growth 48h 9.3µM
